Assay outcomes deposited in PubChem BioAssay by National Center for Advancing Translational Sciences (NCATS).
Sampled rows, rich in hits. Any-hit rate of the full collection: about 12%.
Pf growth 96h: P. falciparum growth inhibition at 96 hours. P. falciparum luciferase reporter growth, 96 h. Potency, µM (titrated, usually from 28.7 µM), for the others: at the top dose activity change, negative = inhibition, most hits filed as inhibitors. 6.9% of 320,000 active. AID 504834; further: on the % scale 0 is the no-effect control and ±100 the full control effect
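Parasite growth measured via integrated firefly luciferase reporter in P. falciparum. Infected erythrocytes at 2% hematocrit, 0.05% parasitemia final were treated 96 hours at 37 C under 5% CO2, and luminescence was read.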
AmpC inh detg: inhibitors of E. coli AmpC beta-lactamase with detergent | P00811 | Potency, µM (doses to about 114 µM), for the others: at the top dose activity change, negative = inhibition, hits mostly inhibitors | 0.041% of 370,000 active | AmpC hydrolysis of nitrocefin, absorbance 480 nm, 0.01% Triton;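 further: 0% = no-compound wells and -100% = no-enzyme wells; nearly all actives have a fitted effect of over 25% in size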
Target sequence (P00811 whole entry, looked up): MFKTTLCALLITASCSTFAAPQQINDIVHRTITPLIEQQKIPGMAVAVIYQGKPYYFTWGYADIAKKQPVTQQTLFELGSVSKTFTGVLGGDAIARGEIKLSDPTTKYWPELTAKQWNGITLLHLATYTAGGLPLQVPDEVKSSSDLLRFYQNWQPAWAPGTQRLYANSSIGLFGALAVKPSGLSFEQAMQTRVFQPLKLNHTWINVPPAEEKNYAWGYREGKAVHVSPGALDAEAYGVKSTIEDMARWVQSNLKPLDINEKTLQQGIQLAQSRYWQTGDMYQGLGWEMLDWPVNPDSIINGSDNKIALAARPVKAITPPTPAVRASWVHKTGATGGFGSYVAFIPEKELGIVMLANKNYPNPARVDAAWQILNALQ
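AmpC (5.3 nM in the dispensed reagent) in 20 mM phosphate pH 7.0 with 0.01% (detergent screen) or 0.0001% Triton X-100 was preincubated with compounds for 15 min at room temperature. Nitrocefin was then added from an 800 uM solution, and hydrolysis was followed at 480 nm.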
AmpC no deterg: inhibitors of E. coli AmpC beta-lactamase without detergent. P00811. AmpC nitrocefin hydrolysis, absorbance 480 nm, 0.0001% Triton. Potency, µM (series often up to 57.1 µM), for inactives: top-dose activity change, negative = inhibition, hits mostly inhibitors. 0.52% of 330,000 active. AID 485341;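 further: plate controls were no compound for no effect and no enzyme for full effect; nearly all actives have a fitted effect of over 20% in size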
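AmpC (5.3 nM in the dispensed reagent) in 20 mM phosphate pH 7.0 with 0.01% (detergent screen) or 0.0001% Triton X-100 was preincubated with compounds for 15 min at room temperature. Nitrocefin was then added from an 800 uM solution, and hydrolysis was followed at 480 nm.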
Pf growth 48h: inhibits P. falciparum growth in the first generation, 48 h; P. falciparum luciferase growth in erythrocytes, 48 h; Potency, µM (top dose mostly 28.7 µM), inactives show at the highest dose activity change, negative = inhibition, usual class: inhibitors; 5.9% of 310,000 active; AID 504832; further: on the % scale 0 is the no-effect control and ±100 the full control effect
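Here the parasites carry a stable luciferase gene and grow inside erythrocytes in Albumax-based RPMI medium with compound for one erythrocytic cycle. Activity is scored as loss of luminescent signal.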
Sm TGR inh: blocks Schistosoma mansoni thioredoxin glutathione reductase; Q962Y6; purified TGR, DTNB reduction, TNB absorbance 405 nm; Potency, µM (highest dose often 114 µM), inactives show at the top dose activity change, negative = inhibition, most hits filed as inhibitors; 3% of 360,000 active; AID 485364; further: on the % scale 0 is the no-effect control and ±100 the full control effect; nearly all actives have a fitted effect of over 60% in size
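First, TGR (20 nM dispensed) and NADPH were mixed with compound. Second, a 15 min room-temperature incubation followed. Third, further NADPH and then DTNB were added to start the reaction. Finally, TNB absorbance was monitored kinetically.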
SARS PLpro yeast: inhibitors of SARS-CoV papain-like protease in yeast. 0.19% of 330,000 active. AID 485353. Potency, µM (titrated, usually from 32.9 µM), inactives show at the highest dose activity, positive = growth rescue, usual class: activators. S. cerevisiae expressing SARS-CoV PLpro, growth rescue; calls by dose curve; further: 0% is about no effect; nearly all actives have a fitted effect of over 55% in size
Starred values were filed as active, the others as inactive. Unless noted, the call rests on the fitted dose curve; in most records, active means well fitted curve in the direction sought with a large enough effect; inconclusive means small, poorly fitted or top-dose-only effect, or another doubt; inactive means no such curve, though single readings can be large; an effect the other way counts as inactive or inconclusive. Potency means the concentration at half of the fitted maximal effect.

`CCOC(=O)c1cc2sccc2n1CC(=O)N1CCCc2ccccc21` gave Pf growth 96h 52%, AmpC inh detg inconclusive, AmpC no deterg -3%, Pf growth 48h inconclusive, Sm TGR inh -21% and SARS PLpro yeast -8%.
CCOC(=O)c1ccc(NC(=O)CCc2c(C)n(CC)c3cc(-c4ccccc4OC)nn3c2=O)cc1 was read as AmpC inh detg 4% and Sm TGR inh 6%.
Screening CCOc1ccc(C(=O)NCC(=O)OCc2cc(C(C)=O)ccc2OC)cc1 returned Pf growth 96h 39%, AmpC inh detg -1%, AmpC no deterg -14%, Pf growth 48h -3%, Sm TGR inh 7.1µM* and SARS PLpro yeast 14%.
Cc1ccccc1-c1nc(CS(=O)(=O)CC(=O)NC2CCCC2)c(C)o1 was read as Pf growth 96h 18%, AmpC inh detg 0%, AmpC no deterg 23%, Pf growth 48h 7%, Sm TGR inh 40µM* and SARS PLpro yeast 4%.
For N/C(=N\OC(=O)c1ccc2ccccc2c1)c1ccc(Br)cc1 the results were Pf growth 96h 293%, AmpC inh detg -12%, AmpC no deterg -15%, Pf growth 48h 13µM*, Sm TGR inh -8% and SARS PLpro yeast 10%.
`CCOC(=O)C1=NN(C(=O)COc2ccccc2)C(O)(c2ccc(Br)cc2)C1` (stereo unspecified) gave Pf growth 96h 2.9µM*, AmpC inh detg -6%, AmpC no deterg -24%, Pf growth 48h 20% and SARS PLpro yeast 0%.
Cc1nc(NC(=O)c2ccco2)sc1-c1csc(Nc2ccc(Cl)cc2)n1 was read as Pf growth 96h 9.3µM*, AmpC inh detg -7%, AmpC no deterg -33%, Pf growth 48h 9.3µM*, Sm TGR inh 5% and SARS PLpro yeast -6%.
`NS(=O)(=O)c1ccc(CCNC(=O)c2ccc3nc(CCc4ccccc4)oc3c2)cc1` gave AmpC inh detg 6% and Sm TGR inh 1%.
For COc1ccc(-c2nnc(SCC(=O)NCc3ccccc3)nc2-c2ccc(OC)c(OC)c2)cc1OC the results were AmpC inh detg 4% and Sm TGR inh -9%.
COc1cc2c(cc1OC)CN(C(=O)CN1CCN(S(=O)(=O)c3ccccc3)CC1)CC2 was read as Pf growth 96h 13µM*, AmpC inh detg -2%, AmpC no deterg 128%, Pf growth 48h inconclusive, Sm TGR inh -23% and SARS PLpro yeast -3%.
O=C(O)c1ccc(N2C(=O)CCCC2=O)cc1 was read as Pf growth 96h 17%, AmpC inh detg 3%, AmpC no deterg 2%, Pf growth 48h 12%, Sm TGR inh -2% and SARS PLpro yeast 2%.
For CCOC(=O)[C@H]1[C@H]2COc3cc(OC)ccc3[C@@H]2N2C(=O)c3cc(C)ccc3NC(=O)[C@@]12C the results were Pf growth 96h 2.3µM*, AmpC inh detg 0%, AmpC no deterg -19%, Pf growth 48h 4.7µM*, Sm TGR inh 2% and SARS PLpro yeast 4%.
NC(CCC(=O)N[C@@H](CS)C(=O)NCC(=O)O)C(=O)O (stereo partly specified) was read as Pf growth 96h 3µM* and Pf growth 48h 2.1µM*.
For CCOc1ccc2nc(SCC(=O)N3c4ccccc4Sc4ccccc43)c(C#N)cc2c1 the results were Pf growth 96h inconclusive, AmpC inh detg -13%, AmpC no deterg inconclusive, Pf growth 48h 10µM*, Sm TGR inh 1% and SARS PLpro yeast -7%.
